# Inconclusive results are not listed. Calls of active or inactive are those of the source. Calls come from the whole dose curve; as a rule, active = well fitted inhibition curve with a large enough effect in the repeat runs; inconclusive = weak or mixed curves; inactive = flat fitted curve, though single readings scatter.
# Assay: qHTS assay to identify small molecule HDAC inhibitors (AID 1259364); note: top concentration of the series differs between compounds; nearly all actives have a fitted effect of over 45% in size
# Conditions: HCT-116 HDAC-Glo I/II luminescence, 2 h; series mostly up to 92.4 µM; activity change, negative = inhibition: at the top concentration
# Description: U.S. Tox21 Program National Center for Advancing Translational Sciences [NCATS] NIH Chemical Genomics Center [NCGC] U.S. Environmental Protection Agency [EPA] National Institutes of Environmental Health Sciences [NIEHS] National Toxicology Program [NTP] U.S. Food and Drug Administration [FDA] Tox21 Assay Overview: Histone deacetylases (HDACs) are a group of epigenetic enzymes that regulate gene expression by histone deacetylation. HDACs are capable of introducing epigenetic modifications and such aberrations contribute to the onset and progression of several human diseases, thus making HDACs a popular therapeutic target. For identifying endogenous class I/II HDAC inhibitors a homogenous, luminogenic HDAC I/II cell based assay was used to measure the relative activity of class I and II HDACs from cells. Wild type HCT-116 cells were used to screen Tox21 libraries for identifying class I/II HDAC inhibitors.
# Tox21 Assay Protocol Summary: HCT-116 cells were dispensed at 1,500 per well in 5uL of culture medium into white solid bottom 1536-well plates (Greiner Bio-One, Monroe, NC) using a Multidrop Combi (Thermo Scientific, Waltham, MA) dispenser. The assay plates were incubated at 37 C and 5% CO2 for an overnight, and then 23nL of compounds dissolved in DMSO and positive control were transferred using a Pintool station (Wako, San Diego, CA). The assay plates were incubated at 37C and 5% CO2 for 2hr. After compound treatment, 4uL of HDAC-Glo reagent (Promega Corporation, Madison, WI) was added to each well of the assay plates using Flying Reagent Dispenser (FRD, Aurora Discovery, San Diego, CA) and incubated the assay plates at room temperature for 30min. The luminescence signal was quantified using a ViewLux plate reader (Perkin Elmer, Shelton, CT).
# % is set by controls: 0 for no effect and ±100 for the full control effect.
row,SMILES,"activity change, negative = inhibition"
1,C=CC(=O)N1CCOCC1,-1.26% (inactive)
2,OCCN1C[C@H](O)[C@@H](O)[C@H](O)[C@H]1CO,9.54% [at 42.5 µM] (inactive)
3,CC(=O)c1ccc(C)cc1,-1.31% (inactive)
4,CCCCCC[C@@H](CCC)C(=O)O,-8.78% [at 42.5 µM] (inactive)
5,Nc1ccn(C2CO[C@H](CO)O2)c(=O)n1 (stereo not given in full),0.923% [at 42.5 µM] (inactive)
6,COC(=O)CCCCCCCCC(=O)OC,-3.43% (inactive)
7,CN(C)CCn1nnnc1SCC1=C(C(=O)O)N2C(=O)[C@@H](NC(=O)Cc3csc(N)n3)[C@H]2SC1,0.0736% [at 42.5 µM] (inactive)
8,CCOC(=O)Nc1ccc2c(c1)N(C(=O)CCN1CCOCC1)c1ccccc1S2,2.02% [at 42.5 µM] (inactive)
9,CCCC(C)CO (stereo not given),1.73% (inactive)
10,CC(C)c1cccc(O)c1,-2.37% (inactive)
11,C/C=C1\C(=O)C[C@H]2[C@@H]3CCC4=CC(=O)CC[C@]4(C)[C@H]3CC[C@]12C,-0.0238% [at 42.5 µM] (inactive)
12,C=C(C)C(=O)OCCC(C)OC(=O)C(=C)C (stereo not given),-0.924% (inactive)
13,O=Cc1ccccc1[N+](=O)[O-],2.7% (inactive)
14,CC(C)(C)N(CCO)CCO,1.14% (inactive)
15,CCCCCN(CCCCC)C(=O)C(CCC(=O)O)NC(=O)c1ccc(Cl)c(Cl)c1 (stereo not given),-0.167% [at 42.5 µM] (inactive)
16,CC(C)CCCC(C)CCCC(C)CCCCC(C)CCCC(C)CCCC(C)C (stereo not given),1.59% [at 42.5 µM] (inactive)
17,CCOC(=O)[C@H](CCc1ccccc1)N[C@@H](C)C(=O)N1CCC[C@H]1C(=O)O,-0.197% [at 42.5 µM] (inactive)
18,Nc1ncnc2c1ncn2Cc1c(F)cccc1Cl,1.05% [at 42.5 µM] (inactive)
19,CCCCCCC(CCCCCCCCCCC(=O)OCC(COC(C)=O)OC(C)=O)OC(C)=O (stereo not given),-5.36% [at 42.5 µM] (inactive)
20,CCOC(=O)Cn1c(=O)sc2cccc(Cl)c21,-2.64% (inactive)

row,SMILES,"activity change, negative = inhibition"
1,C=CC(=O)OCCCCCC,3.18% (inactive)
2,Nc1nc2c(ncn2CCC(CO)CO)c(=O)[nH]1,4.47% [at 42.5 µM] (inactive)
3,CC(C)N1C(=O)c2ccccc2C1=O,-0.271% (inactive)
4,CC(O)CN(CCCN(C)C)CCCN(C)C (stereo not given),13.2% (inactive)
5,O=C(O)C1CCC1,2.59% [at 42.5 µM] (inactive)
6,CCCCCCC(=O)OCC,2.3% (inactive)
7,CCC(C)OC(=O)N1CCCCC1CCO (stereo not given),1.16% (inactive)
8,CCN(CC)C(=O)c1ccc(O)c(OC)c1,5.47% [at 42.5 µM] (inactive)
9,C=CCSCC1Nc2cc(Cl)c(S(N)(=O)=O)cc2S(=O)(=O)N1 (stereo not given),-14.2% [at 42.5 µM] (inactive)
10,CCCCNc1ccccc1,-2.4% (inactive)
11,CC(=O)OC(C)(C)C,-15.3% (inactive)
12,O=C(O)c1cccc(C(=O)O)n1,-1.91% (inactive)
13,CC(C)[N+](C)(C)CC(O)COc1cccc2ccccc12 (stereo not given),-21.1% [at 42.5 µM] (inactive)
14,CCCCCCCCCCCCCCCCCCOCC(O)CO (stereo not given),-0.538% [at 42.5 µM] (inactive)
15,NC(=O)c1ncn([C@@H]2O[C@H](CO)[C@@H](O)[C@H]2O)c1N,-0.169% [at 42.5 µM] (inactive)
16,CC(C)c1cccc(C(C)C)c1N,0.636% (inactive)
17,COc1cc(O)cc(O)c1,-11.3% [at 42.5 µM] (inactive)
18,N#CC1(O)CCCCC1,-6.99% (inactive)
19,Fc1ccccc1-c1ccccc1,5.63% (inactive)
20,COC(C(=O)O)c1ccccc1 (stereo not given),3.68% (inactive)

# From PubChem BioAssay (Tox21)
